Sampled rows, rich in hits. Any-hit rate of the full collection: about 3.5%.
FBW7 act = activators of human E3 ligase FBW7. normalized activity (activation), % at 26.1 µM. AlphaScreen FBW7–phospho-cyclin E peptide binding, activator screen. Q969H0. AID 1259310. 650,000 tested, 0.13% active; in the data active means normalized activity above about 1.9%;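 further: purified mutant Fbw7 with reduced substrate affinity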
TEAD-YAP block = TEAD-YAP interaction inhibition. HEK-TIYL cells, TEAD-Gal4/YAP UAS-luciferase luminescence. inhibition, % at 9.12 µM. 640,000 tested, 1.4% active. AID 1259422; in the data active means inhibition above about 32%;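 further: 0% = median of test compound wells and 100% = reference inhibitor wells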
GPR151 ag = human GPR151 activation; 650,000 tested, 1% active; activation, % at 11.2 µM; PathHunter beta-arrestin GPR151 cells, luminescence; Q8TDV0; in the data active means activation above about 4.9%;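 further: 0% = median of compound wells and 100% = cells with positive control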
Target sequence (Q8TDV0 whole entry, looked up): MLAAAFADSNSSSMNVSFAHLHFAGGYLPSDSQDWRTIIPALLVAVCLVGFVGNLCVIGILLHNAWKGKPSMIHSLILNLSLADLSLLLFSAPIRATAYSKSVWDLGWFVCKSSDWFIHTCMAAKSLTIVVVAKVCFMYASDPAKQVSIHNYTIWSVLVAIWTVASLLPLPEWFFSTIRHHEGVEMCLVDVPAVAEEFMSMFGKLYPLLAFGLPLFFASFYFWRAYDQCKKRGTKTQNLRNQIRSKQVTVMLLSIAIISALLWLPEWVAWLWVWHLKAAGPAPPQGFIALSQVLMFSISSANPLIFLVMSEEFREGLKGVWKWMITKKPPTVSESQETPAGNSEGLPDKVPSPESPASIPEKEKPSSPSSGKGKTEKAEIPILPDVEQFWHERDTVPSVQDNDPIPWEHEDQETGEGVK
MITF primary = blocks human microphthalmia-associated transcription factor; 650,000 tested, 0.91% active; inhibition, % at 2.6 µM; O75030; AID 1259374; AlphaScreen MITF homodimerization, bead proximity signal; in the data active means inhibition above about 50%;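 further: 0% = vehicle wells with protein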
The depositor's hits bear a star.

SMILES	FBW7 act	TEAD-YAP block	GPR151 ag	MITF primary
CCOc1ccc2ncc(C#N)c(Nc3cc(OC)cc(OC)c3)c2c1	0	45*	0	-10
Cc1ccc(-c2cnn3c(N4CCN(C)CC4)ccnc23)cc1	0	-52	0	-12
CCOc1cccc(NC(=O)/C(C#N)=C/c2ccccc2)c1	0	-13	1	0
C[C@@H]1CN(c2nncc(-c3cccc(C(F)(F)F)c3)n2)C[C@H](C)O1	0	0	-1	13
OCCNc1nc(Nc2ccccn2)nc2c1ncn2-c1ccccc1	0	34*	0	8
CN1C(=O)c2ccc(NC(=O)COc3ccc(Cl)cc3)cc2C1=O	0	-2	0	-8
OCCNCCOCCOc1cccc(Br)c1	0	11	0	12
Nc1cccc(-c2nc3cc4ccccc4cc3[nH]2)c1	0	50*	-8	-14
CC(C)n1cnc2c(NCc3nc4ccccc4[nH]3)nc(-c3ccc(N4CCOCC4)nc3)nc21	0	70*	-1	-1
Cc1ccnc(NC(c2cc(C)ccc2O)c2ccc3cccnc3c2O)c1 (centres undefined)	0	6	0	35
CC(=O)NC1=NN(C(C)=O)C(C)(c2ccc(F)cc2)S1 (centres undefined)	1	37*	0	11
Cc1cccc(OCC(=O)Oc2ccccc2NC2=NS(=O)(=O)c3ccccc32)c1	0	-1	2	4
CCOc1ccc(CN2CCN(C(=O)c3c(OC)cccc3OC)CC2)cc1	0	25	-1	33
O=C(NCc1ccc(C(=O)NC2CCCC2)cc1)c1ccc2c(c1)OCO2	0	-28	0	-9
c1ccc2c(c1)nnn1c3ccccc3nc21	0	35*	-9	4
CCOc1ccc(C2C(C(=O)OC3CCCC3)=C(C)NC3=C2C(=O)CC(c2ccc(OC)cc2)C3)cc1OC (centres undefined)	0	10	2	-2
O=C(Nc1cc(Cl)ccc1Cl)c1cc(Br)cc(Br)c1O	0	34*	0	-15
CC(=O)NC1=NN(C(C)=O)C(C)(c2cccc(OC(C)=O)c2)S1 (centres undefined)	0	64*	1	0
O=C(CSCc1cccc2ccccc12)Nc1c[nH]c(=O)[nH]c1=O	0	-1	2	-4
COc1ccc(-c2ccc(C)c(NC(=O)Cc3ccc(OC)c(OC)c3)c2)nn1	1	64*	0	10
CCCCc1ccc(C(=O)Nc2cc3ccccc3oc2=O)cc1	0	55*	1	-1
COc1cc(C=Nc2ccccc2C)ccc1O	0	4	-1	11
c1ccc(N2CCN(Cc3ccc4ccccc4c3)CC2)nc1	0	1	0	25
O=C(O)CC1S/C(=N/N=C/c2cccc([N+](=O)[O-])c2O)NC1=O (centres undefined)	-1	-8	0	91*
O=S(=O)(Cc1ccccc1)N1CCN(CC2CC3C=CC2C3)CC1 (centres undefined)	0	1	1	37
SMILES	FBW7 act	TEAD-YAP block	GPR151 ag	MITF primary
COc1ccc(N2CCN(CC(O)COc3ccc(C(C)C)cc3)CC2)cc1 (centres undefined)	0	-11	0	11
CCOc1ccc(NC(=O)CC2SC(=O)NC2=O)cc1 (centres undefined)	0	6	0	-4
COc1ccc(-c2nnc(SCC(=O)OCC(=O)Nc3ccccc3C#N)o2)cc1	0	67*	1	-3
O=C(O)CN1C(=O)/C(=C2\SC(=Nc3ccc(F)cc3)NC2=O)c2ccccc21	0	15	0	12
COc1ccc(CCNC(=O)c2ccc3c(c2)NC(=O)C(CS(=O)(=O)Cc2cccc(C)c2)N3)cc1OC (centres undefined)	0	1	0	-5
COc1ccc(-c2nc(Nc3ccc(NC(C)=O)cc3)c3ncn(C(C)C)c3n2)cn1	0	35*	4	3
CCS(=O)(=O)NCCNc1ccc([N+](=O)[O-])cc1Cl	0	7	-1	6
Nc1nc2c3cc4c(nc3sc2c2ccccc12)CCC4	0	34*	-4	-14
CC(C)(C)NCCCOc1ccc([N+](=O)[O-])cc1	0	-3	1	6
CN1CCCN(Cc2ccccc2F)CC1	0	-1	0	12
CCCCOC(=O)c1ccc(NC(=O)CNC(=O)c2cn(C)nc2OC)cc1	1	5	-1	7
COc1cc(NC(=O)c2cccc(-n3cc(Nc4nc5ccccc5[nH]4)cn3)c2)cc(OC)c1OC	0	34*	1	8
NNC(=O)c1ccc(CS(=O)(=O)c2ccccc2)o1	0	-19	0	-4
Cc1cccc(N2C(=O)NC(=O)/C(=C\c3cccc(O)c3)C2=O)c1	0	-3	1	4
Cc1nc(-c2ccc(C(=O)Nc3ccc(O)cc3)cc2)cs1	0	91*	-1	-4
COCCNC(=O)CCC1CCN(C(=O)C#Cc2ccccc2)CC1	0	38*	2	2
Cc1c(S(=O)(=O)N2CCN(c3cccc(C(F)(F)F)c3)CC2)c(=O)n(C)c(=O)n1C	1	6	-2	22
O=C(NCCS(=O)(=O)N1CCN(c2cccc(Cl)c2)CC1)c1cc2ccccc2o1	0	5	0	1
CC1(C)CC(=O)C2=C(C1)N(c1ncn[nH]1)C(N)=C(C#N)C2c1cccc([N+](=O)[O-])c1 (centres undefined)	0	8	0	8
CCc1cc(-c2onc(C)c2-c2ccc(OC)cc2)c(O)cc1OC	0	45*	0	16
Cc1cccc(C2CC(c3ccc(Br)cc3)Nc3nnnn32)c1 (centres undefined)	0	2	0	2
Nc1nccc(-c2ccc3nc(C4COc5ccc(C(=O)NC6CCCCC6)cc5C4)[nH]c3c2)n1 (centres undefined)	6.0*	6	1	0
CCCNc1nc(N2CCN(c3ccccn3)CC2)nc2c1ncn2-c1ccccc1	0	40*	-1	0
O=c1c(-c2ccc(Cl)cc2)coc2cc(O)ccc12	0	16	-4	4
CS(=O)(=O)N(CCc1ccccc1)CC(=O)N(Cc1ccccc1)Cc1ccccc1	0	-11	-1	-10
SMILES	FBW7 act	TEAD-YAP block	GPR151 ag	MITF primary
COC(=O)COc1cccc(-c2nc(Nc3ccc4[nH]ncc4c3)c3ccccc3n2)c1	0	3	0	13
Nc1nc(NCCN2CCOCC2)nc2c1ncn2-c1ccsc1	0	4	1	-1
CC(C)(C)CN1CCN(Cc2nc(-c3ccc(F)cc3)cs2)CC1CCO (centres undefined)	0	44*	-2	0
CC1CCN(C(=O)CCl)c2ccccc2S1 (centres undefined)	0	67*	0	15
CCC(C)(C)n1nnnc1CN1CCC(c2nc3ccc(Cl)cc3[nH]2)CC1	0	35*	1	20
COc1ccc(C2Nc3ccc(C(=O)O)cc3C3C=CCC32)cc1 (centres undefined)	-1	-3	0	73*
Cn1c(-c2ccccc2)cnc1NC(=O)c1ccc(F)cc1	0	49*	-1	-1
NC(=O)C1CCN(C(=O)/C=C/c2ccc([N+](=O)[O-])cc2)CC1	0	-4	4	20

Compound activity (PubChem BioAssay)
